PubChem BioAssay AID2599 (Sanford-Burnham Center for Chemical Genomics, 2010)
The campaign covered roughly 330,000 compounds. About 5,800 (1.8%) were called active. The sample holds actives, similar compounds and a random draw of the others, so the mix is not that of the screen.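 How the source made its calls: active means inhibition above about 50% at the single tested dose (limit read from the data); inactive means the rest.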

Molecular target: Sentrin-specific protease 6 (Homo sapiens) (UniProt Q9GZR1)
Sequence (Q9GZR1 628-1112 limits assumed): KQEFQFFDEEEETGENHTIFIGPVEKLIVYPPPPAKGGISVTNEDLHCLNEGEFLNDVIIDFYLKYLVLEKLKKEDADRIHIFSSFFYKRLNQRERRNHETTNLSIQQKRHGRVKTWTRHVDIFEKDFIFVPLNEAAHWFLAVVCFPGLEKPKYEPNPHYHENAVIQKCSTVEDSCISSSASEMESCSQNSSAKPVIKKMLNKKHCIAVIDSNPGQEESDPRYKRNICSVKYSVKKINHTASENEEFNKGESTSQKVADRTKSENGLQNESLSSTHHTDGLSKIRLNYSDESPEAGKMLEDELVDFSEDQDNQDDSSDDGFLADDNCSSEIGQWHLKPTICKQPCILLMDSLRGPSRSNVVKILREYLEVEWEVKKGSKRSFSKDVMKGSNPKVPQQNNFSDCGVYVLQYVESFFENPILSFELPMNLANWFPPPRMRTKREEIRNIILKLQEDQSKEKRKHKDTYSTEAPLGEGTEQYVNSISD
Assay: inhibition of human SENP6 catalytic domain – biochemical, luminescence, uHTS, primary screen (AID 2599);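 further: plate controls were DMSO wells with enzyme for no effect and DMSO wells lacking enzyme for full effect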
Conditions: Recombinant SENP6 catalytic domain, aminoluciferin luminescence; at 10 µM; hits give high values

| SMILES | inhibition |
| --- | --- |
| Cc1cccc(NC(=O)Nc2ccc3c(c2)OCO3)n1 | -17.4% (inactive) |
| Cn1ncc(Br)c1C(=O)NCc1cccs1 | -1.6% (inactive) |
| Oc1ccc(Br)cc1C=Nc1ccc2[nH]ncc2c1 | 55.4% (active) |
| O=C(Nc1nnc(S(=O)(=O)N2CCOCC2)s1)c1cccc(Br)c1 | 21.8% (inactive) |
| O=C(c1cnn2ccccc12)N1CCc2ccccc21 | 51% (active) |
| C/C(=C\C(=O)c1ccccc1)Nc1cccc(O)c1 | 57.9% (active) |
| CCOC(=O)C1(Cc2ccccc2C)CCCN(C(=O)CCc2c(C)noc2C)C1 (stereo not given) | 9.37% (inactive) |
| Cc1ccc(-n2ncc3c(Nc4cccc(C(=O)O)c4)ncnc32)cc1 | 97.4% (active) |
| O=C(NCc1cccnc1)c1cccc(-c2cc3ccccc3oc2=O)c1 | -7.83% (inactive) |
| CC(=O)c1c(C)[nH]c(C(=O)OCC(=O)NCCC(C)C)c1C | -9.8% (inactive) |
| COc1cc(SC)ccc1C(=O)N(Cc1ccccc1)c1ccccc1 | -10.9% (inactive) |
| O=C(NC(Nc1nc2ccc([N+](=O)[O-])cc2s1)(C(F)(F)F)C(F)(F)F)c1ccccc1 | -1.71% (inactive) |
| Cc1nnc2n1N=C(c1ccccc1)CS2 | 0.225% (inactive) |
| CC(=O)Oc1ccc2c(=O)oc(-c3ccc([N+](=O)[O-])cc3)nc2c1 | 32.4% (inactive) |
| CCn1nccc1C(=O)Nc1ccc(S(=O)(=O)NC23CC4CC(CC(C4)C2)C3)cc1 | 1.42% (inactive) |
| C/C(=N\NC(=O)CC(C)C)c1c(C(F)(F)F)[nH]n(-c2nc3ccccc3s2)c1=O | 98% (active) |
| COc1ccc(OCC(=O)Nc2nnc(-c3ccco3)s2)cc1 | -16.6% (inactive) |
| Cc1ccnc(NC(=O)CNC(=O)c2ccccc2)c1 | 6.25% (inactive) |
| COc1ccccc1NC(=O)CSc1nnc(-c2ccoc2C)n1CCc1ccccc1 | -3.86% (inactive) |
| COc1ccc(NC(=O)c2cn(-c3ccccc3)nc2SC)cc1 | 0.083% (inactive) |
| Cc1ccc(C)c(S(=O)(=O)N2CCN(C(=O)Nc3ccccc3)CC2)c1 | -12.7% (inactive) |
| C=C1c2c(Cl)ccc(O)c2C(O)=C2C(=O)[C@]3(O)C(O)=C(C(N)=O)C(=O)[C@@H](N(C)C)[C@@H]3[C@@H](O)C12 (stereo not given in full) | 1.61% (inactive) |
| C=CCOc1ccc(Cl)cc1CNCCCN1CCOCC1 | 7.54% (inactive) |
| COc1ccccc1C(=O)Nn1cnnc1 | -21.9% (inactive) |

| SMILES | inhibition |
| --- | --- |
| COc1ccc(N2CCN(C(=O)c3ccc4c(Cl)c5c(nc4c3)CCCC5)CC2)cc1 | -0.317% (inactive) |
| CCCCCCc1cc2cc(-c3nnc(-c4ccccc4)o3)c(=O)oc2cc1O | -12.7% (inactive) |
| N#Cc1ccc(OCc2nnc(-c3ccc([N+](=O)[O-])cc3)o2)cc1 | -4.94% (inactive) |
| O=C(N/N=C\c1cccnc1)c1cc(-c2ccccc2)nc2c(Cl)cccc12 | -10.9% (inactive) |
| Cc1ccc(-c2ccnc3nc(Sc4ncc(C(F)(F)F)cc4Cl)nn23)cc1 | 3.77% (inactive) |
| CCOc1ccc(S(=O)(=O)N2CCC(C(=O)OCc3ccc(OC)cc3)CC2)cc1 | -11.1% (inactive) |
| Cc1nnc(CN(C)Cc2cn[nH]c2-c2ccc(-c3ccccc3)cc2)o1 | -1.7% (inactive) |
| COc1ccccc1OCC(=O)O/N=C(\N)c1ccccn1 | 13.8% (inactive) |
| Cc1ccc(N/C=C/C(=O)c2ccccc2)cc1C | 95.8% (active) |
| COc1ccc(-n2nnnc2CNC(=O)c2ccc3ccccc3c2)cc1 | -6.42% (inactive) |
| COc1cc(N=Cc2c(O)c3ccccc3oc2=O)c(OC)cc1Cl | -7.87% (inactive) |
| CCOc1ccc(NC(=S)NC(=O)/C=C/c2ccc(OC)cc2)c([N+](=O)[O-])c1 | -2.86% (inactive) |
| CC1CN(C(=S)SCC(=O)c2ccccc2)CC(C)O1 (stereo not given) | -20.8% (inactive) |
| Cc1cccc(-c2noc(-c3ccc(F)cc3)n2)c1 | 94.2% (active) |
| CN(C)c1ccc(-c2nnc(-c3cccnc3)o2)cc1 | 14.7% (inactive) |
| CCOc1ccc(OCC)c(NC(=O)CSc2nnc(Cn3cnc4ccccc43)n2C)c1 | 3.46% (inactive) |
| COC(=O)c1ccc(Oc2nc(NC(C)C)nc(SC)n2)cc1 | -13.9% (inactive) |
| CC[C@]1(c2ccccc2OC)C(=O)N(C(=O)OC)N1C(=O)OC | 0.734% (inactive) |
| COc1cc(/C=C2\Oc3ccc(C#Cc4ccc(O)cc4)cc3C2=O)cc(OC)c1 | -11.5% (inactive) |
| C/C=C/C=C/C(=O)O | -2.25% (inactive) |
| COc1cc(/C=N/Nc2nc3ccccc3s2)ccc1O | 85.4% (active) |
| COc1ccc(C(=O)Nc2cccc(S(C)(=O)=O)c2)cc1 | -10.8% (inactive) |
| CCOc1ccccc1C(=O)NC1CC2CCCC(C1)N2Cc1ccccc1 (stereo not given) | 7.09% (inactive) |
| O=C(Nc1nnc(S(=O)(=O)N2CCCCCC2)s1)c1cccc(Br)c1 | 75.4% (active) |

| SMILES | inhibition |
| --- | --- |
| O=C(O)c1ccc(/C=N/Nc2nc(N3CCCCC3)nc(N3CCCCC3)n2)cc1 | -7.28% (inactive) |
| Cc1ccccc1C(=O)NC(=S)Nc1ccc(N2CCN(C(=O)c3ccccc3)CC2)cc1 | 2.96% (inactive) |
| CCCCOc1ccc(-c2ncc(C(=O)OCC)c(N)n2)cc1 | -8.7% (inactive) |
| O=C(CN1CCN(c2ccccc2F)CC1)c1ccc2c(c1)OCO2 | -2.86% (inactive) |
| CN(Cc1ccccc1)C(=O)C1CCCN(c2ncnc3c2nc2n3CCCCC2)C1 (stereo not given) | -17.3% (inactive) |
| O=C(Nc1ccc(N2CCN(C(=O)c3ccccc3)CC2)c(Cl)c1)c1cccnc1 | 14.4% (inactive) |
| CC1(C)O[C@@H]2[C@H](O1)[C@@H](COS(=O)(=O)O)O[C@H]2n1ccc(=O)[nH]c1=O | -11.6% (inactive) |
| CCOC(=O)c1sc(NC(=O)c2ccncc2)nc1C | 97.5% (active) |
| Cc1cccc(CSc2nc3c(c(=O)n2C)SCC3)c1 | 21.2% (inactive) |
| C/C(=N\Nc1ncc(Cl)cc1Cl)c1cccs1 | 6.67% (inactive) |
| COC(=O)c1scc(C)c1NC(=O)CSc1ccc(Cl)cc1 | -3.94% (inactive) |
| N/C(=N\OC(=O)c1ccc2c(c1)OCO2)c1ccc(Br)cc1 | 46% (inactive) |
| COc1ccc2oc(-c3cccc(NC(=O)CSc4ccc(Cl)cc4)c3)nc2c1 | -0.568% (inactive) |
| Cc1ccc(S(=O)(=O)N2CCN(c3ncnc4ccccc34)CC2)cc1 | -8.22% (inactive) |
| Cc1ccc(C(=O)COc2cccc(NC(=O)c3ccco3)c2)cc1 | -16.4% (inactive) |
| CCOc1cnc(C(=O)NNC(=O)c2ccccc2Br)o1 | -9.25% (inactive) |
| O=C(O)/C=C/c1ccc(S(=O)(=O)N2CCCCCC2)cc1 | 16.2% (inactive) |
| COCCCNC(=O)CN1CCN(Cc2ccccc2Cl)C1=O | -5.23% (inactive) |
| CCOC(=O)C(CC)Sc1ncnc2c1nnn2-c1ccc(F)cc1 (stereo not given) | -3.73% (inactive) |
| CCCCCC(O)c1cccc(OCc2ccc3ccccc3n2)c1 (stereo not given) | 23% (inactive) |
| CCOC(=O)/C(C#N)=C/c1ccc(N2CCCCC2)cc1 | 52.8% (active) |
| COc1ccccc1NC(=O)C(C)OC(=O)c1ccc(-n2cnnn2)cc1 (stereo not given) | -16.5% (inactive) |
| CCc1cc(C(=O)Nc2nnc(C3CC3)s2)sc1C | -7.34% (inactive) |
| Cc1ccc(S(=O)(=O)NCC(=O)N(CC(=O)NC2CCCCC2)Cc2ccco2)cc1 | 1.15% (inactive) |

| SMILES | inhibition |
| --- | --- |
| O=[N+]([O-])c1ccc2nc(-c3ccccn3)[nH]c2c1 | 55.5% (active) |
| C/C(=N\NC(=O)CNc1cccc2ccccc12)c1ccc(Br)s1 | 77.3% (active) |
| O=C(CN1CCCCC1)Nc1ccccc1C(=O)NC1CC1 | -13.9% (inactive) |
| O=C(OCc1ccccc1F)c1ccc2c(c1)OCCO2 | 95.5% (active) |
| O=C(NC(=S)Nc1ccc(Br)cc1F)C1CCCCC1 | -12.9% (inactive) |
| CCCn1nnc(NC(=O)COc2ccc(CC)cc2)n1 | 1.27% (inactive) |
| Cc1ccc(-c2cc(C(=O)N/N=C/C=C/c3ccccc3)n[nH]2)o1 | 1.41% (inactive) |
| COc1cc(OC)cc(-c2nc(=S)n3ccsc3n2)c1 | -9.64% (inactive) |
| COc1ccc(CCc2nc(-c3cccs3)no2)cc1 | 19.7% (inactive) |
| O=C(Nc1cc2ccccc2oc1=O)C1CCCCC1 | 62.5% (active) |
| COc1ccc(/C=C2\CCc3ccccc3C2=O)c(OC)c1OC | -14.7% (inactive) |
| C=C(C)CSc1nc(N)c2c3c(sc2n1)CCC3 | 1.28% (inactive) |
| CCNc1nc(SCCOc2ccccc2)nc(N(C)C)n1 | -7.75% (inactive) |
| COc1ccc(NC(=O)C2C3C=CC(C3)C2C(=O)NCc2ccccn2)c(OC)c1 (stereo not given) | 10.4% (inactive) |
| COc1ccc(CNC(=O)COc2ccccc2C(=O)c2cnn(-c3ccccc3)c2)cc1OC | 82.5% (active) |
| COc1ccc(C/C(C)=N/NC(=O)c2cc(C)oc2C)cc1 | -24.2% (inactive) |
| CCCC(=O)N(CCN1CCOCC1)c1nc2ccc(OCC)cc2s1 | -4.24% (inactive) |
| Cc1nn(C)c(C)c1S(=O)(=O)N1CCC(CO)(Cc2ccc(Cl)cc2)CC1 | -8.17% (inactive) |
| COc1cccc(C(=O)Nc2ccc(NC(=O)c3ccco3)cn2)c1 | 64.1% (active) |
| COc1ccc(S(=O)(=O)N2CCOCC2)cc1NC(=O)Cc1c(F)cccc1Cl | 2.93% (inactive) |
| COC(=O)c1c(CCl)noc1C(=O)NC(C)C | 15.8% (inactive) |
| Cc1cccc(NC(=O)c2ccc3ccccc3n2)n1 | 77.2% (active) |
| CCc1cccc(NC(=O)COC(=O)C2CCN(c3ccc(C(F)(F)F)cn3)CC2)c1 | 33.7% (inactive) |
